Assay results from PubChem BioAssay AID1159580 (chemical genetic matrix, 2015).
Hit rate of the full screen: of about 5,500 compounds, about 2,000 (36%) were called active. About 18% were inconclusive and are not listed. No stated cut-off is given here; in the data, active means normalized growth mostly below about 0.91 (no sharp cut-off); inconclusive means no clear call, values can overlap the other calls; inactive means mostly above about 0.92. This is one part of the list.

Assay: chemical genetic growth profiling, strain panel (AID 1159580);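 further: tested at 20 µM; growth read once vehicle control cultures reached saturation at 30 °C; 1 = growth at the plate median or of vehicle wells; lower values mean less growth of the strain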
Details: growth OD

Measured: normalized growth

NC[C@@H]1O[C@H](O[C@@H]2[C@@H](CO)OC(O[C@@H]3[C@@H](O)[C@H](N)C[C@H](N)[C@H]3OC3O[C@H](CN)[C@@H](O)[C@H](O)[C@H]3N)[C@@H]2O)[C@H](N)[C@@H](O)[C@@H]1O (some centres not stated)
inactive: S. cerevisiae deletion strains, locus YJR075W, strain HOC1, active compounds read low 1.02 | S. cerevisiae deletion strains, locus YKL009W, strain mrt4, active compounds read low 1.06 | S. cerevisiae deletion strains, locus YKL068W, active compounds read low 1.01 | S. cerevisiae deletion strains, locus YKL085W, strain MDH1 (second series), active compounds read low 1.01 | S. cerevisiae deletion strains, locus YKL085W, strain MDH1, active compounds read low 1.01 | S. cerevisiae deletion strains, locus YKL160W, strain elf1, active compounds read low 1.02 | S. cerevisiae deletion strains, locus YKL190W, strain CNB1, active compounds read low 1 | S. cerevisiae deletion strains, locus YKR001C, strain vps1, active compounds read low 1.04 | S. cerevisiae deletion strains, locus YKR026C, strain gcn3, active compounds read low 1.03 | S. cerevisiae deletion strains, locus YKR091W, strain srl3, active compounds read low 1.02 | S. cerevisiae deletion strains, locus YLL001W, strain dnm1, active compounds read low 1.06 | S. cerevisiae deletion strains, locus YLL026W, active compounds read low 1.02 | S. cerevisiae deletion strains, locus YLL041C, strain sdh2, active compounds read low 1.02 | S. cerevisiae deletion strains, locus YLR027C, strain aat2, active compounds read low 1.01 | S. cerevisiae deletion strains, locus YLR039C, strain RIC1, active compounds read low 0.973 | S. cerevisiae deletion strains, locus YLR058C, strain SHM2, active compounds read low 1 | S. cerevisiae deletion strains, locus YLR102C, strain apc9, active compounds read low 1.02 | S. cerevisiae deletion strains, locus YLR113W, strain HOG1, active compounds read low 0.981 | S. cerevisiae deletion strains, locus YLR221C, strain rsa3, active compounds read low 1.04 | S. cerevisiae deletion strains, locus YLR258W, strain gsy2, active compounds read low 1.01 | S. cerevisiae deletion strains, locus YLR262C, strain YPT6 (second series), active compounds read low 1.03 | S. cerevisiae deletion strains, locus YLR262C, strain YPT6, active compounds read low 1.02 | S. cerevisiae deletion strains, locus YLR268W, strain sec22, active compounds read low 1.05 | S. cerevisiae deletion strains, locus YLR320W, strain mms22, active compounds read low 1.05 | S. cerevisiae deletion strains, locus YLR330W, strain CHS5, active compounds read low 0.996 | S. cerevisiae deletion strains, locus YLR342W, strain FKS1 (second series), active compounds read low 1.03 | S. cerevisiae deletion strains, locus YLR342W, strain FKS1, active compounds read low 1.03 | S. cerevisiae deletion strains, locus YLR357W, strain rsc2, active compounds read low 1.04 | S. cerevisiae deletion strains, locus YLR370C, strain arc18, active compounds read low 1.04 | S. cerevisiae deletion strains, locus YLR371W, strain rom2, active compounds read low 1.02 | S. cerevisiae deletion strains, locus YLR384C, strain iki3, active compounds read low 1.03 | S. cerevisiae deletion strains, locus YLR418C, strain cdc73, active compounds read low 1.04 | S. cerevisiae deletion strains, locus YML016C, strain PPZ1, active compounds read low 1.01 | S. cerevisiae deletion strains, locus YML032C, strain rad52, active compounds read low 1.02 | S. cerevisiae deletion strains, locus YML120C, strain ndi1, active compounds read low 1.05 | S. cerevisiae deletion strains, locus YML124C, strain tub3, active compounds read low 1.01 | S. cerevisiae deletion strains, locus YMR058W, strain fet3, active compounds read low 1.03 | S. cerevisiae deletion strains, locus YMR078C, strain ctf18, active compounds read low 1.04 | S. cerevisiae deletion strains, locus YMR125W, strain sto1, active compounds read low 1.04 | S. cerevisiae deletion strains, locus YMR129W, active compounds read low 1.02 | S. cerevisiae deletion strains, locus YMR205C, strain PFK2, active compounds read low 1.03 | S. cerevisiae deletion strains, locus YMR223W, strain ubp8, active compounds read low 1 | S. cerevisiae deletion strains, locus YMR231W, strain pep5, active compounds read low 1.03 | S. cerevisiae deletion strains, locus YMR263W, strain SAP30, active compounds read low 1.01 | S. cerevisiae deletion strains, locus YMR307W, strain GAS1, active compounds read low 1.1 | S. cerevisiae deletion strains, locus YNL067W, strain RPL9B, active compounds read low 1.02 | S. cerevisiae deletion strains, locus YNL071W, strain lat1, active compounds read low 1.03 | S. cerevisiae deletion strains, locus YNL128W, strain TEP1, active compounds read low 1.02 | S. cerevisiae deletion strains, locus YNL153C, strain GIM3, active compounds read low 1 | S. cerevisiae deletion strains, locus YNL183C, strain NPR1, active compounds read low 0.944 | S. cerevisiae deletion strains, locus YNL209W, strain ssb2, active compounds read low 1.03 | S. cerevisiae deletion strains, locus YNL233W, strain BNI4, active compounds read low 0.985 | S. cerevisiae deletion strains, locus YNL248C, strain rpa49, active compounds read low 0.992 | S. cerevisiae deletion strains, locus YNL250W, strain rad50, active compounds read low 1 | S. cerevisiae deletion strains, locus YNL271C, strain bni1, active compounds read low 1.02 | S. cerevisiae deletion strains, locus YNL298W, strain CLA4, active compounds read low 1.01 | S. cerevisiae deletion strains, locus YNL307C, strain MCK1, active compounds read low 1.02 | S. cerevisiae deletion strains, locus YNL322C, strain KRE1 (second series), active compounds read low 1.04 | S. cerevisiae deletion strains, locus YNL322C, strain KRE1, active compounds read low 0.997 | S. cerevisiae deletion strains, locus YNR049C, strain mso1, active compounds read low 1.03 | S. cerevisiae deletion strains, locus YNR052C, strain pop2, active compounds read low 1.01 | S. cerevisiae deletion strains, locus YOL006C, strain TOP1, active compounds read low 0.979 | S. cerevisiae deletion strains, locus YOL012C, strain htz1 0.869 | S. cerevisiae deletion strains, locus YOL147C, strain pex11, active compounds read low 1.01 | S. cerevisiae deletion strains, locus YOR001W, strain rrp6, active compounds read low 0.982 | S. cerevisiae deletion strains, locus YOR061W, strain CKA2, active compounds read low 1.01 | S. cerevisiae deletion strains, locus YOR069W, strain VPS5, active compounds read low 1 | S. cerevisiae deletion strains, locus YOR070C, strain gyp1, active compounds read low 1.03 | S. cerevisiae deletion strains, locus YOR080W, strain dia2, active compounds read low 1.03 | S. cerevisiae deletion strains, locus YOR083W, strain WHI5, active compounds read low 1.02 | S. cerevisiae deletion strains, locus YOR106W, strain vam3, active compounds read low 1.04 | S. cerevisiae deletion strains, locus YOR136W, strain idh2, active compounds read low 1.01 | S. cerevisiae deletion strains, locus YOR144C, strain elg1, active compounds read low 1.02 | S. cerevisiae deletion strains, locus YOR184W, strain ser1, active compounds read low 1.03 | S. cerevisiae deletion strains, locus YOR231W, strain MKK1, active compounds read low 1.01 | S. cerevisiae deletion strains, locus YOR265W, strain rbl2, active compounds read low 1.02 | S. cerevisiae deletion strains, locus YOR270C, strain vph1, active compounds read low 1.06 | S. cerevisiae deletion strains, locus YOR290C, strain snf2, active compounds read low 1.04 | S. cerevisiae deletion strains, locus YOR316C, strain cot1, active compounds read low 1.03 | S. cerevisiae deletion strains, locus YPL051W, strain arl3, active compounds read low 1.01 | S. cerevisiae deletion strains, locus YPL055C, strain LGE1, active compounds read low 0.973 | S. cerevisiae deletion strains, locus YPL078C, strain atp4, active compounds read low 1.01 | S. cerevisiae deletion strains, locus YPL106C, strain sse1, active compounds read low 1.01 | S. cerevisiae deletion strains, locus YPL240C, strain hsp82, active compounds read low 1.03 | S. cerevisiae deletion strains, locus YPL241C, strain CIN2, active compounds read low 0.998 | S. cerevisiae deletion strains, locus YPL256C, strain CLN2, active compounds read low 0.997 | S. cerevisiae deletion strains, locus YPR119W, strain clb2, active compounds read low 1.02 | S. cerevisiae deletion strains, locus YPR141C, strain kar3, active compounds read low 1.02 | S. cerevisiae deletion strains, locus YPR163C, strain tif3, active compounds read low 1.03 | S. cerevisiae deletion strains, locus YPR167C, strain met16, active compounds read low 1.02 | S. cerevisiae deletion strains, strain wtn01, active compounds read low 1.03 | S. cerevisiae strains, strain wild type, active compounds read low 1.01
